Several values for one entry are separate records, joined by “and”; a condition that tells them apart may be missing. Equal entries are not always repeated. Records with an inconclusive call do not appear. Some structures have more than one record in an assay (separate samples or runs), and their calls can disagree. Activity calls are given as the source filed them. Rule for the calls, unless noted: active = hit-call score of the fitted dose curve at least 0.9, where 1 is the maximum; inactive = score below 0.9.
Key:
[1] = read-out: Interleukin-8 (IL8), CXCL8 (gene 3576); test: BSK_3C_IL8: BioMAP Diversity Plus: 3C Assay for Interleukin-8 (IL8) Biomarker Activity (AID 2283020); details: primary human endothelial cells (HUVEC); actives raise or lower the signal
Procedure, shortened: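 Endothelial primary cells of human umbilical vein origin are dosed with chemical; after 24 h the IL-8 biomarker is measured by ELISA, and concentration–response is fitted in both directions versus DMSO.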

[2] = read-out: Monokine induced gamma interferon (MIG), CXCL9 (gene 4283); test: BSK_3C_MIG: BioMAP Diversity Plus: 3C Assay for Monokine induced gamma interferon (MIG) Biomarker Activity (AID 2283021); details: primary human endothelial cells (HUVEC); actives raise or lower the signal;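 for AC50: MIG protein level measured by immunoassay in the treated endothelial cultures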
Procedure, shortened: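 Endothelial primary cells (human umbilical vein) are dosed with test chemical in the 3C system. MIG levels are measured by ELISA at 24 h and fitted in both directions relative to DMSO.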

[3] = target: human Vitamin D Receptor (VDR), VDR (gene 7421) (UniProt P11473); test: ATG_VDR_TRANS: Attagene TRANS-FACTORIAL HepG2 Assay for human Vitamin D Receptor (VDR) (AID 2283022; active = hit-call score of the fitted dose curve at least 0.9, where 1 is the maximum)
Sequence of human Vitamin D Receptor (VDR), VDR (gene 7421) (P11473 whole entry, looked up, the tested form may be a part): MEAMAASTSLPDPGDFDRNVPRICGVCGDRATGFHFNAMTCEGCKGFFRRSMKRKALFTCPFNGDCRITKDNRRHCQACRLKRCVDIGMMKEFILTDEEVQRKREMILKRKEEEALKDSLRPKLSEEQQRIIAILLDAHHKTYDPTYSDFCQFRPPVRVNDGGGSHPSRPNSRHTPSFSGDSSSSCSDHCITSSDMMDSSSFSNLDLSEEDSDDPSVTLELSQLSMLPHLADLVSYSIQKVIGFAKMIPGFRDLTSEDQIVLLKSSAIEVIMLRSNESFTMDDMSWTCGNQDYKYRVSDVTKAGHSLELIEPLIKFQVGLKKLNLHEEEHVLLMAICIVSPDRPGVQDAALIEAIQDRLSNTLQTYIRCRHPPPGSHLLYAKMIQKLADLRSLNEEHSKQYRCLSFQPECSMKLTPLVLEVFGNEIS
Procedure, shortened: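 Transactivation by an exogenous VDR-Gal4 chimera in transiently transfected HepG2 cells was measured as reporter transcript level 24 hours after chemical treatment. RT-PCR products were analysed by capillary electrophoresis and fitted in the positive direction relative to DMSO.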

[4] = BSK_3C_SRB: Viability Assessment in the BioMAP Diversity Plus: 3C Assay (AID 2283023); details: primary human endothelial cells (HUVEC);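 note: fitted both ways against DMSO so a hit may be signal rise or drop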
Procedure, shortened: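 Cytotoxicity readout in parallel HUVEC 3C cultures: after 24 h compound exposure, cells fixed with 10% TCA, stained with 0.1% SRB and read at 560 nm. Gain or loss relative to DMSO fitted.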

[5] = read-out: Matrix Metallopeptidase 1 (MMP1), MMP1 (gene 4312); test: BSK_BE3C_MMP1: BioMAP Diversity Plus: BE3C Assay for Matrix Metallopeptidase 1 (MMP1) Biomarker Activity (AID 2283024); details: primary human bronchial epithelial cells; actives raise or lower the signal
Procedure, shortened: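 MMP1 signal, measured by ELISA after a 24 h chemical exposure of human primary bronchial epithelial cells, is analysed with bidirectional fitting using DMSO as negative control.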

[6] = read-out: Pselectin, SELP (gene 6403); test: BSK_4H_Pselectin: BioMAP Diversity Plus: 4H Assay for Pselectin Biomarker Activity (AID 2283026); details: primary human endothelial cells (HUVEC); actives raise or lower the signal
Procedure, shortened: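 Endothelial primary cells (human umbilical vein) are dosed, incubated 24 h, and assayed for surface P-selectin by ELISA; responses in either direction are fitted relative to the DMSO negative control.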

[7] = BSK_4H_SRB: Viability Assessment in the BioMAP Diversity Plus: 4H Assay (AID 2283027); details: primary human endothelial cells (HUVEC);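 note: cells exposed to compound for 24 h before staining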;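 for AC50: curves fitted both ways versus DMSO so AC50 may be loss or gain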
Procedure, shortened: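 Cytotoxicity readout: sulforhodamine B (0.1%) staining of total protein after 10% TCA fixation, measured at 560 nm in human umbilical vein endothelium at 24 h. DMSO set the baseline; fitting was bidirectional.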

[8] = BSK_BE3C_SRB: Viability Assessment in the BioMAP Diversity Plus: BE3C Assay (AID 2283028); details: primary human bronchial epithelial cells;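 for AC50: fitted both ways so AC50 may mark signal gain or loss versus DMSO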
Procedure, shortened: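 Cytotoxicity read-out: SRB (0.1%) staining of TCA-fixed (10%) human lung bronchial epithelial cells, absorbance 560 nm, 24 h post-dosing. Curves fitted both directions relative to DMSO.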

[9] = read-out: Thrombomodulin, THBD (gene 7056); test: BSK_3C_Thrombomodulin: BioMAP Diversity Plus: 3C Assay for Thrombomodulin Biomarker Activity (AID 2283029); details: primary human endothelial cells (HUVEC); actives raise or lower the signal
Procedure, shortened: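 Endothelial cells from umbilical vein are dosed with test chemical and incubated 24 h. Thrombomodulin is then quantified by ELISA, with DMSO serving as negative control and activity baseline.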

[10] = read-out: Urokinase-type plasminogen activator receptor (uPAR), PLAUR (gene 5329); test: BSK_4H_uPAR: BioMAP Diversity Plus: 4H Assay for Urokinase-type plasminogen activator receptor (uPAR) Biomarker Activity (AID 2283030); details: primary human endothelial cells (HUVEC); actives raise or lower the signal
Procedure, shortened: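 uPAR level read by ELISA on HUVEC cultures (BioMAP 4H) 24 h post-dosing, analyzed for gain or loss relative to DMSO. Parallel SRB staining assessed overt cytotoxicity.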

[11] = read-out: Vascular endothelial growth factor receptor 2 (Homo sapiens) (UniProt P35968); test: BSK_4H_VEGFRII: BioMAP Diversity Plus: 4H Assay for Vascular endothelial growth factor receptor 2 (VEGFR2) Biomarker Activity (AID 2283031); details: primary human endothelial cells (HUVEC); actives raise or lower the signal;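 for AC50: cell-surface VEGFR2 protein level quantified by ELISA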
Procedure, shortened: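 Measured by ELISA after 24 h of compound treatment: VEGFR2 on primary human umbilical vein endothelial cells, fitted in both directions relative to DMSO. Parallel cultures received SRB staining (560 nm) for overt cytotoxicity.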

[12] = read-out: Human Leukocyte Antigen - DR isotype (HLADR), HLA-DRA (gene 3122); test: BSK_BE3C_HLADR: BioMAP Diversity Plus: BE3C Assay for Human Leukocyte Antigen - DR isotype (HLADR) Biomarker Activity (AID 2283032); details: primary human bronchial epithelial cells; actives raise or lower the signal
Procedure, shortened: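 Chemicals are dosed onto BE3C bronchial epithelial cultures of human origin and left 24 h. HLA-DR is then measured by ELISA, and the endpoint is fitted in both directions using DMSO as the activity baseline.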

[13] = read-out: Vascular cell adhesion molecule 1 (VCAM1), VCAM1 (gene 7412); test: BSK_4H_VCAM1: BioMAP Diversity Plus: 4H Assay for Vascular cell adhesion molecule 1 (VCAM1) Biomarker Activity (AID 2283033); details: primary human endothelial cells (HUVEC); actives raise or lower the signal
Procedure, shortened: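 Chemicals are added to primary human umbilical vein endothelial cells. After 24 h, VCAM-1 levels are measured by ELISA. Values come from bidirectional fitting referenced to DMSO.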

[14] = read-out: Interferon-gamma inducible Protein 10 (IP10), CXCL10 (gene 3627); test: BSK_BE3C_IP10: BioMAP Diversity Plus: BE3C Assay for Interferon-gamma inducible Protein 10 (IP10) Biomarker Activity (AID 2283034); details: primary human bronchial epithelial cells; actives raise or lower the signal
Procedure, shortened: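 IP-10 quantified by ELISA serves as the endpoint. Cells: primary human bronchial epithelium, read 24 h after compound addition. Activity is derived by bidirectional fitting with DMSO as negative control.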

[15] = read-out: Monokine induced gamma interferon (MIG), CXCL9 (gene 4283); test: BSK_BE3C_MIG: BioMAP Diversity Plus: BE3C Assay for Monokine induced gamma interferon (MIG) Biomarker Activity (AID 2283035); details: primary human bronchial epithelial cells; actives raise or lower the signal
Procedure, shortened: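 hu bronchial epithelial 1° cells, 24 h cpd; MIG by ELISA; bidirectional fit, DMSO = baseline.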

[16] = read-out: urokinase plasminogen activator (uPA), PLAU (gene 5328); test: BSK_BE3C_uPA: BioMAP Diversity Plus: BE3C Assay for urokinase plasminogen activator (uPA) Biomarker Activity (AID 2283038); details: primary human bronchial epithelial cells; actives raise or lower the signal
Procedure, shortened: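 ELISA for uPA on human primary bronchial epithelial cultures 24 h post-treatment, gain or loss against DMSO. Parallel SRB staining (0.1% after 10% TCA fixation, 560 nm) assessed overt cytotoxicity.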

[17] = read-out: Interleukin-6 (IL6), IL6 (gene 3569); test: BSK_CASM3C_IL6: BioMAP Diversity Plus: CASM3C Assay for Interleukin-6 (IL6) Biomarker Activity for (AID 2283040); details: primary human coronary artery smooth muscle cells; actives raise or lower the signal
[18] = read-out: Urokinase-type plasminogen activator receptor (uPAR), PLAUR (gene 5329); test: BSK_BE3C_uPAR: BioMAP Diversity Plus: BE3C Assay for Urokinase-type plasminogen activator receptor (uPAR) Biomarker Activity (AID 2283039); details: primary human bronchial epithelial cells; actives raise or lower the signal
Procedure, shortened: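 Steps: dose human primary bronchial epithelial cells, incubate 24 h, measure uPAR by ELISA, then fit gain- or loss-of-signal response bidirectionally relative to DMSO.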

[19] = read-out: Plasminogen activator inhibitor-1 (PAI1), SERPINE1 (gene 5054); test: BSK_BE3C_PAI1: BioMAP Diversity Plus: BE3C Assay for Plasminogen activator inhibitor-1 (PAI1) Biomarker Activity (AID 2283037); details: primary human bronchial epithelial cells; actives raise or lower the signal
Procedure, shortened: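 Values derive from bidirectional fitting against DMSO baseline of PAI-1 levels, measured by ELISA in human bronchial epithelial cells 24 h after compound addition.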

[20] = read-out: Transforming growth factor beta 1 (TGFb1), TGFB1 (gene 7040); test: BSK_BE3C_TGFb1: BioMAP Diversity Plus: BE3C Assay for Transforming growth factor beta 1 (TGFb1) Biomarker Activity (AID 2283036); details: primary human bronchial epithelial cells; actives raise or lower the signal
Procedure, shortened: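 Bronchial epithelial primary cells are treated with test chemical, then TGF-b1 is quantified by ELISA after 24 hours. Values derive from bidirectional fitting against DMSO, with cytotoxicity checked by SRB staining in parallel cultures.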

Measured: AC50

NCC(F)(F)C(F)(F)C(F)(F)C(F)(F)C(F)(F)C(F)(F)F
not listed: [18] | [19] | [20]
inactive: all other assays above

C=CC(=O)OCC(F)(F)C(F)(F)C(F)(F)C(F)(F)C(F)(F)C(F)(F)C(F)(F)C(F)F
active: [9] 5.95 µM and 19.2 µM
not listed: [19] | [20]
inactive: all other assays above

CCN=C1C=CC(=C(c2ccc(N(CC)CC)cc2)c2ccc(N(CC)CC)cc2)c2ccccc21
inactive: [5] | [8] | [11] | [16] | [17]
active: [1] 4.77 µM and 4.29 µM | [2] 2.92 µM and 3.32 µM | [4] 1.6 µM and 1.67 µM | [5] 3.21 µM | [6] 1.46 µM and 957 nM | [7] 1.76 µM and 1.74 µM | [9] 4.54 µM and 3.14 µM | [10] 4.99 µM and 2.26 µM | [12] 1.85 µM and 1.69 µM | [13] 2.13 µM and 2.05 µM | [14] 2.46 µM and 2.22 µM | [15] 2.48 µM and 2.92 µM | [19] 716 nM and 210 nM | [16] 2.03 µM | [18] 1.93 µM and 1.74 µM

OCCCC(F)(F)C(F)(F)C(F)(F)C(F)(F)C(F)(F)C(F)(F)C(F)(F)C(F)(F)F
active: [1] 19.6 µM and 20.6 µM | [2] 50.9 µM and 52.6 µM | [4] 10.5 µM and 28.4 µM | [5] 7.11 µM and 55.2 µM | [6] 32.3 µM and 24.1 µM | [7] 11.1 µM and 20.8 µM | [8] 51.9 µM and 48.7 µM | [9] 43.7 µM and 56.3 µM | [10] 31 µM and 43.6 µM | [11] 53.5 µM and 36.8 µM | [12] 44.6 µM and 49.9 µM | [13] 31.2 µM and 45.1 µM | [14] 32.3 µM and 37.7 µM | [15] 56.5 µM and 53.4 µM | [19] 37.8 µM and 30.3 µM | [16] 55.2 µM
inactive: [3] | [17]

OCC(F)(F)C(F)(F)C(F)(F)CO
not listed: [18] | [19] | [20]
inactive: all other assays above

Cc1ccc(S(=O)(=O)C(I)I)cc1
active: [1] 4.26 µM | [2] 3.75 µM | [4] 5.27 µM | [5] 11.4 µM | [6] 1.87 µM | [7] 1.98 µM | [8] 5.15 µM | [9] 4.78 µM | [10] 2.2 µM | [11] 1.87 µM | [12] 7 µM | [13] 2.19 µM | [14] 6.58 µM | [15] 11 µM | [20] 7.3 µM | [19] 5.39 µM | [16] 6.62 µM | [17] 2.67 µM

Source: PubChem BioAssay (EPA / NIEHS)
